# More than one record can exist for a structure, and the calls need not agree. The source made the active and inactive calls. How the source made its calls: active means hit-call score of the fitted dose curve at least 0.9, where 1 is the maximum; inactive means score below 0.9.
# Assay: ATG_RORE_CIS: Attagene CIS-FACTORIAL HepG2 Assay for human RAR-related Orphan Receptor Element (RORE) (AID 2282959)
# Conditions: HepG2 Attagene cis-factorial RORE reporter, mRNA; actives raise or lower the signal
# Description: ATG_CIS is a cell-based, multiplexed-readout assay that uses HepG2, a human liver cell line, with measurements taken at 24 hours after chemical dosing in a 24-well plate.ATG_RORE_CIS is one of 52 assay component(s) measured or calculated from the ATG_CIS assay. It is designed to make measurements of mRNA induction, a form of inducible reporter, as detected with fluorescence intensity signals by Reverse transcription polymerase chain reaction (RT-PCR) and Capillary electrophoresis technology.Data from the assay component ATG_RORE_CIS was analyzed into 1 assay endpoint. This assay endpoint, ATG_RORE_CIS, was analyzed with bidirectional fitting relative to DMSO as the negative control and baseline of activity. Using a type of inducible reporter, measures of mRNA for gain or loss-of-signal activity can be used to understand the reporter gene at the transcription factor-level as they relate to the gene RORA and RORB and RORC. Furthermore, this assay endpoint can be referred to as a primary readout, because this assay has produced multiple assay endpoints where this one serves a reporter gene function. To generalize the intended target to other relatable targets, this assay endpoint is annotated to the nuclear receptor intended target family, where the subfamily is orphan.
# Human liver HepG2 cells are transiently transfected with multiple reporter transcription units (MRTUs) in 6-well plates using FuGene 6 reagent (Roche; 3 ml FuGene/1 mg DNA). The MRTU constructs are regulated by a cis-regulating element (promoter). […] A major difference between the CIS and TRANS system is that in CIS activities of endogenous TFs are measured, whereas the TRANS assay evaluates changes in activities of exogenous, chimeric NR-Gal4 proteins. […] At the end of 24 hour incubation, total RNA was isolated using TriZol reagent (Invitrogen). The isolated RNA is then reverse-transcribed using oligo(dT) primer and Mo-MLV reverse transcriptase (Invitrogen) with DNAse I (Ambion) treatment for 30 min. The one-tenth of the produced cDNA was amplified by PCR using Taq DNA polymerase (Invitrogen) and two reporter sequence-specific primers. The PCR products were fluorescently labeled by primer extension with 6-arboxyfluorescein (6-FAM) 5'-labeled reporter sequence-specific primer (2 min at 95 C, 20 s at 68 C and 10 min at 72 C) and these products were digested with 5U of HpaI (New England Biolabs) for 2h at 37 C. The fragments were purified using Qiaquick PCR columns (Qiagen), analyzed on an ABI 3130xL genetic analyzer (Applied Biosystems) with peak positions identified by using a set of X-rhodamine (ROX)-labeled MapMarker1000 molecular weight standards (BioVentures). The raw capillary electrophoresis data was processed using Attagraph software (Attagene).
Structure (SMILES),outcome,AC50
OC12N=C(c3ccccc3)SC1Cc1cc(Cl)ccc12 (stereo not given),inactive,–
O=c1[nH]sc2ccccc12,inactive,–
O=c1c(-c2ccc(O)cc2)coc2cc(O)cc(O)c12,inactive,–
Cc1ncc(CO)c(CO)c1O,inactive,–
Oc1ccccc1,inactive,–
CCCCCc1ccc(N)cc1,inactive,–
CC(C)(C)c1cc(/C=C2\SC(N)=NC2=O)cc(C(C)(C)C)c1O,inactive,–
CN(C)C(=O)C1(N2CCCCC2)CCN(CC[C@@]2(c3ccc(Cl)c(Cl)c3)CN(C(=O)c3ccccc3)CCO2)CC1,inactive,–
CCCCCCCCN(C)CCCCCCCC,inactive,–
O=C(O)c1ccccc1-n1cc(C(=O)O)c(=O)c2cc(Nc3c(F)cc(F)cc3Cl)c(Cl)cc21,inactive,–
CCCCCCCCOC(=O)c1cc(O)c(O)c(O)c1,inactive,–
COc1cccc([C@H](O)C2CCN(CCc3ccc(F)cc3)CC2)c1OC,inactive,–
c1ccc2n[nH]nc2c1,inactive,–
CCCCCCCCCC(=O)O,inactive,–
Cc1cn([C@H]2C[C@H](N=[N+]=[N-])[C@@H](CO)O2)c(=O)[nH]c1=O,inactive,–
Oc1ccc2ccccc2c1,inactive,–
C[C@]12CC[C@@H]3c4ccc(O)cc4CC[C@H]3[C@@H]1CC[C@H]2O,inactive,–
Clc1ccccc1C(c1ccccc1)(c1ccccc1)n1ccnc1,–,11.1 µM (active)
NCc1cccc(C2CCN(C(=O)c3ccc(C#Cc4ccccc4F)o3)CC2)c1,–,6.79 µM (active)

Structure (SMILES),outcome,AC50
CC(O)CC(C)(C)O (stereo not given),inactive,–
COc1ccc2cc(S(=O)(=O)N[C@H](CC(=O)N[C@H](Cc3ccc(CN4[C@H](C)CCC[C@@H]4C)cc3)C(=O)N(C)C(C)C)c3ccc4c(c3)OCO4)ccc2c1,inactive,–
O=C(O)Cc1cc(I)c(Oc2ccc(O)c(I)c2)c(I)c1,–,34.9 µM (active) [middle of 4 runs]
O=C1c2ccccc2C(=O)N1CCc1noc(-c2ccc(CN3CCCCCC3)s2)n1,inactive,–
CCCCOC(=O)c1ccc(O)cc1,inactive,65 µM (active)
c1ccc(C[n+]2cccc3ccccc32)cc1,inactive,–
O=C(OCCCCCCOC(=O)c1ccccc1)c1ccccc1,inactive,–
CCCCCCCCCCCC[N+](C)(C)C,inactive,–
CCCCCCCC[Si](OCC)(OCC)OCC,inactive,–
O=c1ccc2ccccc2o1,inactive,–
O=C(O)c1ccccc1C(=O)OCc1ccccc1,inactive,–
Cc1cc2c(cc1C(F)(F)F)N(C(=O)Nc1ccc(Oc3cccnc3C)nc1)CC2,inactive,–
CN1C(=O)CC[C@H]1c1cccnc1,inactive,–
O=C(Nc1ccc(Cl)cc1)Nc1ccc(Cl)c(Cl)c1,–,4.17 µM (active)
CCN(Cc1cccnc1)C(=O)c1cccc(Cl)c1[C@]1(C)C(=O)N(Cc2ccc(OC)cc2OC)c2ccc(Cl)cc21,–,2.74 µM (active)
CCCCCCCCCCCO,inactive,–
CCCCOC(=O)CC(CC(=O)OCCCC)(OC(C)=O)C(=O)OCCCC,inactive,27.5 µM (active)
Cc1oc2c(NC(=O)c3c(Cl)cccc3Cl)cccc2c1C(C)(C)O,–,31.6 µM (active)
COc1cc(C(=O)NC2CCN(C)CC2)ccc1Nc1ncc2c(n1)N(C1CCCC1)CC(F)(F)C(=O)N2C,–,3.55 µM (active)
